This note sets out measurements from PubChem BioAssay (NCATS).

SMILES strings stand for the structures. Where “and” joins values, the source holds several entries; their conditions need not be identical. Identical values can stand only once. Inconclusive results are not listed. Values without a mark were called inactive. The call rests on the fitted dose curve.

Chain of Bile acid receptor (Homo sapiens) (Q96RI1 whole entry, looked up): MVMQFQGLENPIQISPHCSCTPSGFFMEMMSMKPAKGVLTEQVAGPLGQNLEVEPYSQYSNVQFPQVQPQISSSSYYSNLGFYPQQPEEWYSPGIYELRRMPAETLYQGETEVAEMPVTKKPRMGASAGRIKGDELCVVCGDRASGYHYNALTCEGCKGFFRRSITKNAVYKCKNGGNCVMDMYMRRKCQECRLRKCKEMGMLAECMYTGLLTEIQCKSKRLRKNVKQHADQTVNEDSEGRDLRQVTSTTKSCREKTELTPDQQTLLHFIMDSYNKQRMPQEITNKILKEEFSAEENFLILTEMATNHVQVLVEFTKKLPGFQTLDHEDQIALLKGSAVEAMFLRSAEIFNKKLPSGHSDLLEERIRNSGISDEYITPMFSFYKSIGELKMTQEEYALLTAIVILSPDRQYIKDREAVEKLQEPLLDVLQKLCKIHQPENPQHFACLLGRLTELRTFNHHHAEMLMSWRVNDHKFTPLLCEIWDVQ

The assay has as its target Bile acid receptor (Homo sapiens) (UniProt Q96RI1). The assay is described as follows: qHTS assay for small molecule agonists of farnesoid X receptor signaling (AID 588527).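 Further: series mostly up to about 77 µM; 0% = vehicle basal and 100% = reference agonist.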 The settings on record: HEK293T FXR-UAS-bla, beta-lactamase ratio, 16 h; activation: hits give high values. The essentials:
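FXR-UAS-bla HEK293T cells (10% dialyzed FBS) preincubated 5-7 h at 37 C, then compounds at up to 92 uM for 16 h at 37 C. CCF4 beta-lactamase read-out after 2 h RT. Normalized to chenodeoxycholic acid (100 uM) and DMSO; Hill fit gave EC50 and efficacy.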
Background: qHTS replaces the single test concentration by a dilution series.
`CO[Si](CCCNCCC[Si](OC)(OC)OC)(OC)OC`: the activation was 1.6%.

Take `O=c1[nH]c(=O)c2[nH]cnc2[nH]1`: the activation is -9.18%.

As to `c1ccc2c(c1)Cc1ccccc1-2`, the activation was 0.0131%.

Consider `O=C1OC(=O)c2c(Cl)c(Cl)c(Cl)c(Cl)c21`, for which the activation is -0.745% and 3.66%.

Take `O=C(O)CCCCCCC(=O)O`: the activation is 1.16%.

Regarding `C=Cc1ccccc1C=C`, the activation was -0.167%.

Regarding `S=C1NC=NC2N=CNC12` (centres undefined), the activation is -5.16%.

For `CCCCCCCCCCCO`, the activation is -0.12%.

Turning to `OCC(CO)(CO)COCC(CO)(CO)CO`, the activation is -6.39%.

For the compound `CC(C)c1ccccc1`, the activation is -3.82%.

Regarding `COC(=O)c1c(Cl)nn(C)c1S(=O)(=O)NC(=O)Nc1nc(OC)cc(OC)n1`, the activation was 3.79%.

For the compound `CCCC(C)CO` (centres undefined), the activation was 1.08%.

In the case of `CC1(C)[C@@H]([C@@H](Br)C(Br)(Br)Br)[C@H]1C(=O)O[C@H](C#N)c1cccc(Oc2ccccc2)c1`, the activation is 6.35%.

For the compound `CC/C=C/C/C=C/C/C=C/CCCCCCCC(=O)OCC`, the activation was 1.74%.

With `CCO[Si](CCC#N)(OCC)OCC`, the activation was 0.364%.

`CC(C)C[C@H](NC(=O)OCC1c2ccccc2-c2ccccc21)C(=O)O`: the activation is -0.845%.

As to `CCCCCCCCOc1ccc(C(=O)O)cc1`, the activation is 11.7%.

For `Oc1ccc(C(c2ccc(O)cc2)C(Cl)(Cl)Cl)cc1`, the activation was 0.126%.

For the compound `CCC(C)(C)C`, the activation is -0.224%.

Regarding `O=Cc1ccc(CO)o1`, the activation was 2.1%.

Consider `CCOCCO`, for which the activation is 0.436%.

Consider `O=C=Nc1ccc(Cl)c(Cl)c1`, for which the activation is 2.96%.

In the case of `CCN(Cc1c(F)cccc1Cl)c1c([N+](=O)[O-])cc(C(F)(F)F)cc1[N+](=O)[O-]`, the activation is 8.75%.

Turning to `CCCOC(=O)c1cc(O)c(O)c(O)c1`, the activation is -0.748%.

As for `CC(C)(C)CC(C)(C)c1ccc(OCCO)cc1`, the activation is 2.48%.

In the case of `Cc1nc2ccc(Cl)cc2[nH]1`, the activation was -1.36%.

`Nc1cccc(N)c1`: the activation is 0.315%.

For the compound `CC(C)(C)OC=O`, the activation is -2.91%.

On to `O=C1OC(=O)c2ccccc21`, for which the activation is 1.95%.

`CCCCCCCCCCCC[N+](C)(C)C`: the activation was 0.368%.

`CNc1nc(=O)n(C2CCCCC2)c(=O)n1C`: the activation is -6.04%.

In the case of `N#CSCSc1nc2ccccc2s1`, the activation is 15%.

Regarding `CCOC(=O)C(C)Oc1ccc(Oc2cnc3cc(Cl)ccc3n2)cc1` (centres undefined), the activation is -3.91%.

Regarding `CN(C)CCCNCCCN`, the activation is 2.54%.

Turning to `CC(C)Cc1nccs1`, the activation is -0.154%.

With `CC(C)c1ccc(C(C)C)cc1`, the activation is 2.92%.

Regarding `CCOCCOCCOCCO`, the activation was 2.46%.

On to `COc1ccc(OC)c(OC)c1`, for which the activation was 0.0379%.

Regarding `O=C(O)C1(C(=O)Nc2ccc(Cl)cc2Cl)CC1`, the activation is -11.8%.
